Measurements as given in PubChem BioAssay (NCATS).
“And” between values parts separate entries of the source, which are not always exact repeats. Identical values can stand only once. Values without a mark were called inactive. Records with an inconclusive call do not appear. More than one record can exist for a structure, and the calls need not agree. The source made the active and inactive calls. Calls come from the whole dose curve; as a rule, active = well fitted curve in the direction sought with a large enough effect; inconclusive = small, poorly fitted or top-dose-only effect, or another doubt; inactive = no such curve, though single readings can be large; an effect the other way counts as inactive or inconclusive.

System: not listed separately
Test: qHTS for Activators of Parkin Expression: LOPAC Validation Assay (FLuc Reporter) (AID 720573;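 note: 0% = DMSO and 100% = positive control compounds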)
Conditions: Cell line, PRKN promoter firefly luciferase reporter; series mostly up to 46.1 µM; activation: at the top concentration
In short: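 Readout is FLuc luminescence from neuronal reporter cells (Parkin promoter, FLuc plus NLuc) after 24 h compound exposure in dose response. Values normalized to neutral DMSO and positive-control compounds.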

Row | SMILES | activation [%] | Potency
1 | CC(=O)CCCCn1c(=O)c2c(ncn2C)n(C)c1=O | -1.01 | 
2 | Clc1ccc(Cn2c(CN3CCCC3)nc3ccccc32)cc1 | -14.1 | 
3 | O=C(O)CCc1nc(-c2ccccc2)c(-c2ccccc2)o1 | -6.11 | 
4 | C[N+](C)(C)CCCCCC[N+](C)(C)C |  | inactive
5 | Clc1ccc(C(c2ccc(Cl)cc2)n2cc[n+](CC(OCc3ccc(Cl)cc3Cl)c3ccc(Cl)cc3Cl)c2)cc1 (stereo not given) | -18.7 | 
6 | CCN(CC)CCNC(=O)c1ccc(N)cc1 | -4.92 | 
7 | O=C1NCC2(CCN(CCc3ccccc3)CC2)O1 | -0.576 | 
8 | CCN(CC)CCOC(=O)c1ccc(N)cc1 | 4.3 | 
9 | CCN(CC)C(=O)c1ccc(O)c(OC)c1 | -5.4 | 
10 | O=C(NCCN1CCOCC1)c1ccc(Cl)cc1 | 1.77 | 
11 | CC1(C)CCC2=C(O1)c1ccccc1C(=O)C2=O | -50.2 | 
12 | NCCS | 8.28 | 
13 | CCN1CCC[C@H]1CNC(=O)c1cc(S(N)(=O)=O)ccc1OC | 3.14 | 
14 | COC(=O)[C@@H]1[C@H]2C[C@H]3c4[nH]c5ccccc5c4CCN3C[C@@H]2CC[C@@H]1O | -2.55 | 
15 | Cc1cccc(C)c1OCC(C)N (stereo not given) | -6.73 | 
16 | CCCCCN(C)CCC(O)(P(=O)(O)O)P(=O)(O)O | -9.15 | 
17 | NC(N)=Nc1nc(CSCC/C(N)=N/S(N)(=O)=O)cs1 | 4.74 | 
18 | COc1ccccc1N1CCN(CCCNc2cc(=O)n(C)c(=O)n2C)CC1 | -6.42 | 
19 | COc1ccc(Cc2nccc3cc(OC)c(OC)cc23)cc1OC | -2.35 | 

Target: T1, Hexokinase-4 (Homo sapiens) + Glucokinase regulatory protein (Homo sapiens) (UniProt P35557+Q14397)
T1 sequence (P35557 whole entry, looked up): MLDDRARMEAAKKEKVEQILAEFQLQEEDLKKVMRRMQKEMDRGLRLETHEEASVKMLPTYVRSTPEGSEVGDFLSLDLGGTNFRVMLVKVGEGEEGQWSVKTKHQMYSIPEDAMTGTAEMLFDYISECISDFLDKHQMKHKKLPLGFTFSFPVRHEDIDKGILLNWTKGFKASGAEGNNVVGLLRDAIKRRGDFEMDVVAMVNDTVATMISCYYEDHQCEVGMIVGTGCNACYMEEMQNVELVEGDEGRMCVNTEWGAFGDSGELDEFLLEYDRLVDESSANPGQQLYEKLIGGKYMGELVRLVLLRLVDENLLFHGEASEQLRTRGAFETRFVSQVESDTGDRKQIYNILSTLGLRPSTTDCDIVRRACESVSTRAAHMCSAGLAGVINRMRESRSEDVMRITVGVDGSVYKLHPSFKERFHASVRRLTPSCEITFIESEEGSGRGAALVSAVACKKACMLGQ
T1 sequence (Q14397 whole entry, looked up): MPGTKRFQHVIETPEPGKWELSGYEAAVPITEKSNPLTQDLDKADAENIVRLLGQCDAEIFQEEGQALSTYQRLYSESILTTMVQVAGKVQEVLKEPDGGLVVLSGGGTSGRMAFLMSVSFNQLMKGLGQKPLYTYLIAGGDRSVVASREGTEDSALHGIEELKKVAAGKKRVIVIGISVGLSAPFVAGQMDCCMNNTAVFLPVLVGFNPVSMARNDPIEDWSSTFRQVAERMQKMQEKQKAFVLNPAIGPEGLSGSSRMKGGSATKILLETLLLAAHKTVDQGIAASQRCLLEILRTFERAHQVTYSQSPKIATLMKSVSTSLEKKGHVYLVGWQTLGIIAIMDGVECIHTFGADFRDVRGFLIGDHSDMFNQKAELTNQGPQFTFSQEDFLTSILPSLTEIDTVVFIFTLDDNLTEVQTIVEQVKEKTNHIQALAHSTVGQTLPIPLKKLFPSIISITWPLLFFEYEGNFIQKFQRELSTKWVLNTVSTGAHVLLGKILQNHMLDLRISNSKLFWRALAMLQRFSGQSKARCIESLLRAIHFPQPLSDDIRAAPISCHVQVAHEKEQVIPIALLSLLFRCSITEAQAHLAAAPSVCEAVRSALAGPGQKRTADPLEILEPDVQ
Test: qHTS assay for inhibitors of recombinant human GCK-GKRP interaction: ADP-Glo assay (AID 743206);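 note: plate controls were DMSO plus enzyme for no effect and no enzyme for full effect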
Conditions: ADP-Glo luminescence, 60 min, 0% = vehicle-only wells with enzyme present; series mostly up to 76.9 µM; activity, positive = activation: at the top concentration
In short: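 GST-GCK and FLAG-GKRP (15 nM each in the dispensed mix, with 2 uM S6P) react with 0.4 mM ATP and 5 mM glucose (final) in Hepes pH 7.6 for 60 min at room temperature. ADP is measured by ADP-Glo luminescence.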

Row | SMILES | activity, positive = activation [%] | outcome
20 | CC(=O)CCCCn1c(=O)c2c(ncn2C)n(C)c1=O | 1.62 | 
21 | Clc1ccc(Cn2c(CN3CCCC3)nc3ccccc32)cc1 | 3.26 | 
22 | C[N+](C)(C)CCCCCC[N+](C)(C)C |  | inactive
23 | Clc1ccc(C(c2ccc(Cl)cc2)n2cc[n+](CC(OCc3ccc(Cl)cc3Cl)c3ccc(Cl)cc3Cl)c2)cc1 (stereo not given) | -25.4 | 
24 | CCN(CC)CCNC(=O)c1ccc(N)cc1 | 3.16 | 
25 | O=C1NCC2(CCN(CCc3ccccc3)CC2)O1 | 3.54 | 
26 | CCN(CC)CCOC(=O)c1ccc(N)cc1 | 2.54 | 
27 | CCN(CC)C(=O)c1ccc(O)c(OC)c1 | -0.235 | 
28 | O=C(NCCN1CCOCC1)c1ccc(Cl)cc1 | 4.38 | 
29 | CC1(C)CCC2=C(O1)c1ccccc1C(=O)C2=O | 1.94 | 
30 | NCCS | 1.34 | 
31 | COc1cccc(-c2cc(=O)c3ccccc3o2)c1N | -2.77 | 
32 | CCN1CCC[C@H]1CNC(=O)c1cc(S(N)(=O)=O)ccc1OC | 0.271 | 
33 | COC(=O)[C@@H]1[C@H]2C[C@H]3c4[nH]c5ccccc5c4CCN3C[C@@H]2CC[C@@H]1O | -0.413 | 
34 | Cc1cccc(C)c1OCC(C)N (stereo not given) | 1.03 | 
35 | CCCCCN(C)CCC(O)(P(=O)(O)O)P(=O)(O)O | 1.45 | 
36 | NC(N)=Nc1nc(CSCC/C(N)=N/S(N)(=O)=O)cs1 | 3.25 | 
37 | COc1ccccc1N1CCN(CCCNc2cc(=O)n(C)c(=O)n2C)CC1 | -0.261 | 
38 | COc1ccc(Cc2nccc3cc(OC)c(OC)cc23)cc1OC | -1.42 | 

Target: T1, Hexokinase-4 (Homo sapiens) + Glucokinase regulatory protein (Homo sapiens)
Test: qHTS assay for inhibitors of recombinant human GCK-GKRP interaction: HTRF assay (AID 743207);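 note: 0% = DMSO with GCK present and -100% = DMSO wells lacking GCK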
Conditions: recombinant GCK-GKRP HTRF binding, 60 min, with sorbitol-6-phosphate; series mostly up to 57.5 µM; activity change, negative = inhibition: at the top concentration
In short: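 Titration screening format: recombinant GST-GCK and FLAG-GKRP at 5 nM, S6P at 2 uM, labelled anti-tag antibodies, 60 min at RT, dual-wavelength HTRF readout.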

Row | SMILES | activity change, negative = inhibition [%] | outcome
39 | CC(=O)CCCCn1c(=O)c2c(ncn2C)n(C)c1=O | -6.62 | 
40 | Clc1ccc(Cn2c(CN3CCCC3)nc3ccccc32)cc1 | -1.03 | 
41 | C[N+](C)(C)CCCCCC[N+](C)(C)C |  | inactive
42 | CCN(CC)CCNC(=O)c1ccc(N)cc1 | -19.4 | 
43 | O=C1NCC2(CCN(CCc3ccccc3)CC2)O1 | -8.71 | 
44 | CCN(CC)CCOC(=O)c1ccc(N)cc1 | -1.92 | 
45 | CCN(CC)C(=O)c1ccc(O)c(OC)c1 | 6.22 | 
46 | O=C(NCCN1CCOCC1)c1ccc(Cl)cc1 | -14.2 | 
47 | NCCS | 3.14 | 
48 | COc1cccc(-c2cc(=O)c3ccccc3o2)c1N | 2.6 | 
49 | CCN1CCC[C@H]1CNC(=O)c1cc(S(N)(=O)=O)ccc1OC | 9.12 | 
50 | COC(=O)[C@@H]1[C@H]2C[C@H]3c4[nH]c5ccccc5c4CCN3C[C@@H]2CC[C@@H]1O | -10.8 | 
51 | Cc1cccc(C)c1OCC(C)N (stereo not given) | 0.313 | 
52 | CCCCCN(C)CCC(O)(P(=O)(O)O)P(=O)(O)O | 3.84 | 
53 | NC(N)=Nc1nc(CSCC/C(N)=N/S(N)(=O)=O)cs1 | -0.271 | 
54 | COc1ccccc1N1CCN(CCCNc2cc(=O)n(C)c(=O)n2C)CC1 | -1.96 | 
55 | COc1ccc(Cc2nccc3cc(OC)c(OC)cc23)cc1OC | 2.28 | 

System: not listed separately
Test: qHTS Assay for Identifying Gametocytocidal Compounds (AID 743244); note: potency is the fitted concentration of half-maximal effect;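 for max response: % is set by controls: 0 for no effect and ±100 for the full control effect; actives lower the fluorescent signal which means gametocytes are killed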
Conditions: P. falciparum 3D7 stage III-V gametocytes, alamarBlue, 72 h; max response: stronger effect = lower value
In short: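 3D7 gametocytes, stages III–V, 20,000/well; cpd 72 h, 37 °C/5% CO2; + alamarBlue 24 h; fluor. Ex 525/Em 598.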

Row | SMILES | max response | Potency
56 | OC[C@@H](O)[C@H](O)[C@H](O)[C@@H](O)CO | 1.74% and -2.1% | 
57 | C[C@@H](O)[C@H]1C(=O)N2C(C(=O)O)=C(S[C@@H]3CN[C@H](C(=O)N(C)C)C3)[C@H](C)[C@H]12 | 2.89% | 
58 | CC(=O)CCCCn1c(=O)c2c(ncn2C)n(C)c1=O | -1.45% and 1.03% | 
59 | O=C(O)CCc1nc(-c2ccccc2)c(-c2ccccc2)o1 | 14.6% and 5.09% | 
60 | C[N+](C)(C)CCCCCC[N+](C)(C)C | 5.46% and 9.66% and 12.2% | 
61 | CC(=O)Oc1cc2c(s1)CCN(C(C(=O)C1CC1)c1ccccc1F)C2 (stereo not given) | 3.57% | 
62 | Cc1cnc(C(=O)O)c[n+]1[O-] | 8.17% and 2.06% and -4.26% | 
63 | CCN(CC)CCNC(=O)c1ccc(N)cc1 | 34.9% | 
64 | O=C1NCC2(CCN(CCc3ccccc3)CC2)O1 | 1.69% and 18.3% | 
65 | CCN(CC)CCOC(=O)c1ccc(N)cc1 | 17.2% and 7.74% | 
66 | CC(C)NCC(O)COc1cccc2[nH]ccc12 (stereo not given) | 5.47% and 6.31% | 
67 | CCN(CC)C(=O)c1ccc(O)c(OC)c1 | 14.2% and 0.626% and 4.97% | 
68 | O=C(NCCN1CCOCC1)c1ccc(Cl)cc1 | -4.13% and 9.69% and 29.4% | 
69 | CC1(C)CCC2=C(O1)c1ccccc1C(=O)C2=O |  | 2.82 µM (active)
70 | CC(C(=O)O)c1ccc(-c2ccccc2)c(F)c1 (stereo not given) | 6.81% | 
71 | CCc1ccc(OCc2ccccc2C(=O)Nc2ccc3nc(C)cc(N)c3c2)cc1 |  | 8.33 µM (active)
72 | NCCS | -3.42% and 10.4% and 19.2% | 
73 | O=C(O)c1c(Cl)c(Cl)c(Cl)c(Cl)c1-c1c2cc(I)c(=O)c(I)c-2oc2c(I)c(O)c(I)cc12 | -8.78% | 
74 | CCN1CCC[C@H]1CNC(=O)c1cc(S(N)(=O)=O)ccc1OC | 11.5% and 6.55% | 
75 | COC(=O)[C@@H]1[C@H]2C[C@H]3c4[nH]c5ccccc5c4CCN3C[C@@H]2CC[C@@H]1O | 29.3% and 18.6% | 
76 | Cc1cccc(C)c1OCC(C)N (stereo not given) | 9.33% and -4.15% and 13.1% | 
77 | CC[C@]1(O)C[C@@H]2CN(CCc3c([nH]c4ccccc34)[C@@](C(=O)OC)(c3cc4c(cc3OC)N(C)[C@H]3[C@@](O)(C(=O)OC)[C@H](OC(C)=O)[C@]5(CC)C=CCN6CC[C@]43[C@@H]65)C2)C1 | -2.09% | 15.8 µM (active)
78 | NC(N)=Nc1nc(CSCC/C(N)=N/S(N)(=O)=O)cs1 | 5.05% and 9.64% | 
79 | COc1ccccc1N1CCN(CCCNc2cc(=O)n(C)c(=O)n2C)CC1 | 9.05% and -4.71% and 2.95% | 
